{
  "source": "PubChem BioAssay (NCATS)",
  "key": {"[1]": {"biological_target": "Phospholipid hydroperoxide glutathione peroxidase GPX4 (Homo sapiens) (UniProt P36969)", "sequence (P36969 whole entry, looked up)": "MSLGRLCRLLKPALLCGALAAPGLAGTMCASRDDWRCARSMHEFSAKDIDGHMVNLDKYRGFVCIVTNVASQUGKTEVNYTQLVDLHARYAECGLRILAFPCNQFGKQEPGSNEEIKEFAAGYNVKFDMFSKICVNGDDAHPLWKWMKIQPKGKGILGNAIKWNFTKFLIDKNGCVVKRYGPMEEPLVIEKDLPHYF", "assay": "Primary qHTS Assay for Inhibitors of Recombinant Selenoprotein Glutathione Peroxidase 4 (GPX4) (AID 1845192); note: nearly all actives have a fitted effect of over 65% in size; note: potency is the fitted concentration of half-maximal effect; for activity change, negative = inhibition: series mostly up to about 50 µM", "method_in_brief": "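NADPH consumption, followed by fluorescence at 340/450 nm between 0 and 15 min, reports GPX4 activity via coupled glutathione reductase (100 nM). Enzyme 200 nM was pre-exposed to compound 30 min; 0.5 mM cumene hydroperoxide and 1 mM GSH served as substrates.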"}, "[2]": {"assay": "Primary fluorescence-based thiol-reactive (MSTI) qHTS assay for identification of artifact compounds. (AID 1845221); note: nearly all actives have a fitted effect of over 65% in size; note: potency is the fitted concentration of half-maximal effect;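 for activity change, negative = thiol reactive: series mostly up to about 54 µM; thiol-reactive compounds lower the probe fluorescence signal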", "method_in_brief": "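Reactivity toward the thiol probe MSTI (4 uM) is scored by fluorescence at Ex/Em 525/598 nm after 1 h at room temperature. Acetyl-MSTI and MSTI define the activity scale.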"}, "[3]": {"system": "Nanoluciferase (engineered Oplophorus gracilirostris luciferase)", "assay": "Primary Nanoluciferase (NLuc) qHTS assay for identification of artifact compounds. (AID 1845222); note: series mostly up to about 54 µM", "method_in_brief": "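Luminescence from secreted NLuc (filtered, 1:55-diluted S16 cell medium) read 5 min after Nano-Glo substrate; compounds preincubated 15 min, RT. Hill fits of inhibition normalized to DMSO and no-enzyme.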"}, "[4]": {"assay": "Primary redox qHTS assay for identification of artifact compounds. (AID 1845223)", "method_in_brief": "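Amplex Red (25 uM) and HRP (250 mU/mL) in HBSS, with compounds for 15 min, then 250 uM DTT for 30 min, room temperature, dark. Fluorescence 525/598 nm read; normalized to DMSO and 10 uM DA3003; Hill fit.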"}, "[5]": {"biological_target": "Luciferin 4-monooxygenase (Photinus pyralis) (UniProt P08659)", "assay": "Primary firefly luciferase (FLuc) qHTS assay for identification of artifact compounds. (AID 1845220); note: nearly all actives have a fitted effect of over 60% in size; for activity change, negative = inhibition: series mostly up to about 54 µM", "method_in_brief": "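Compounds sat 15 min at room temperature with 10 uM luciferin and 10 uM ATP (pH 7.6 Tris acetate). Firefly luciferase (10 nM final) was then added, and luminescence was read 5 min later. Data normalized to no-enzyme and DMSO controls were Hill-fitted.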"}, "[6]": {"biological_target": "Cytochrome P450 3A4 (Homo sapiens) (UniProt P08684)", "sequence (P08684 whole entry, looked up, canonical isoform)": "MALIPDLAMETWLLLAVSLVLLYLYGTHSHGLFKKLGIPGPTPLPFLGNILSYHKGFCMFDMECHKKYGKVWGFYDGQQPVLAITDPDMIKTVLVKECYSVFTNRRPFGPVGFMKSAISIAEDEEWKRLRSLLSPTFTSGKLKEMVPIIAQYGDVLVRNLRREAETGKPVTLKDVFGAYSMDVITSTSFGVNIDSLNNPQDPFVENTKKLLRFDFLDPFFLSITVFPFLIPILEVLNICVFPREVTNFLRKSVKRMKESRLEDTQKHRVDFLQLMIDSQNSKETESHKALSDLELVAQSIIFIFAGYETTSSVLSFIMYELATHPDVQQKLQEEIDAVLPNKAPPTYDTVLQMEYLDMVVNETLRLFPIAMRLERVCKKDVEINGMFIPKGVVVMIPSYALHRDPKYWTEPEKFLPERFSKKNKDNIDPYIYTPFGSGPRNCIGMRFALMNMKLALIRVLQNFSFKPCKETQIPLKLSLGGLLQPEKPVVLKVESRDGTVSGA", "assay": "qHTS for inhibitors of CYP3A4 against the NCATS DSHEA and TCM libraries (AID 1919971);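 note: inhibition lowers luminescence from luciferin made by CYP3A4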", "method_in_brief": "(§1)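 Read-out is luminescence after P450-Glo detection (30 min, RT). Before that: 15 min compound–enzyme preincubation, then 30-45 min reaction with 1x NADPH regeneration solution, substrate concentration isoform-specific.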"}, "[7]": {"biological_target": "Cytochrome P450 2D6 (Homo sapiens) (UniProt P10635)", "sequence (P10635 whole entry, looked up)": "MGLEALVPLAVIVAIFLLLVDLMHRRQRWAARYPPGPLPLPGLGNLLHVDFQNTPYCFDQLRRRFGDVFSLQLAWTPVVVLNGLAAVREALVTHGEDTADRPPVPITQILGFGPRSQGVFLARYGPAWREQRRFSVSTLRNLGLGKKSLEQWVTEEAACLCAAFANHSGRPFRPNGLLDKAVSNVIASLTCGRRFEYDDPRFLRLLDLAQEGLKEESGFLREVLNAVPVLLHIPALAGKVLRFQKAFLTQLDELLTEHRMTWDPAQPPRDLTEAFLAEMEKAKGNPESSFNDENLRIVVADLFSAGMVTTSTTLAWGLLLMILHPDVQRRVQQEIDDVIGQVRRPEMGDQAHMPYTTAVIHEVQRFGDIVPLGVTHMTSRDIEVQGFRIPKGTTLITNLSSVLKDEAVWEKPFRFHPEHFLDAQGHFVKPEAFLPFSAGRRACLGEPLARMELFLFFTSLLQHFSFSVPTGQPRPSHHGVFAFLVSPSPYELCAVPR", "assay": "qHTS for inhibitors of CYP2D6 against the NCATS DSHEA and TCM libraries (AID 1919972)", "method_in_brief": "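Luminescent P450-Glo read-out of CYP2D6 turnover of a luciferin substrate after NADPH-driven reaction of 30-45 min at room temperature. Compounds were first preincubated 15 min with enzyme at titrated concentrations; quinidine was the intraplate control.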"}, "[8]": {"biological_target": "Cytochrome P450 2C9 (Homo sapiens) (UniProt P11712)", "sequence (P11712 whole entry, looked up)": "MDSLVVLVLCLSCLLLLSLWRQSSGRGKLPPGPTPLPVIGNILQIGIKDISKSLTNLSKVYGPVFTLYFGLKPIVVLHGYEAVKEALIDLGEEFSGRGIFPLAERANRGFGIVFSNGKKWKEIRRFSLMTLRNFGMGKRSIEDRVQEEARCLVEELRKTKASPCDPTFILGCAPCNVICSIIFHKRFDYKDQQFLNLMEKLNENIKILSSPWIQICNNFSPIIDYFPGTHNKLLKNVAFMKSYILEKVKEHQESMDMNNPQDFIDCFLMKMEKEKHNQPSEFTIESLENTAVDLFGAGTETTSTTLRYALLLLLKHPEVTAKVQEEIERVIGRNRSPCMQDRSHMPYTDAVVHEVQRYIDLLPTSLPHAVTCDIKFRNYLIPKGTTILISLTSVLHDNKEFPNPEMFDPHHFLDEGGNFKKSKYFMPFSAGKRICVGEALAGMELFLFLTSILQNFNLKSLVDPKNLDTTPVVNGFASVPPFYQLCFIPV", "assay": "qHTS for inhibitors of CYP2C9 against the NCATS DSHEA and TCM libraries (AID 1919973)", "method_in_brief": "as §1"}, "[9]": {"biological_target": "Cytochrome P450 2C19 (Homo sapiens) (UniProt P33261)", "sequence (P33261 whole entry, looked up)": "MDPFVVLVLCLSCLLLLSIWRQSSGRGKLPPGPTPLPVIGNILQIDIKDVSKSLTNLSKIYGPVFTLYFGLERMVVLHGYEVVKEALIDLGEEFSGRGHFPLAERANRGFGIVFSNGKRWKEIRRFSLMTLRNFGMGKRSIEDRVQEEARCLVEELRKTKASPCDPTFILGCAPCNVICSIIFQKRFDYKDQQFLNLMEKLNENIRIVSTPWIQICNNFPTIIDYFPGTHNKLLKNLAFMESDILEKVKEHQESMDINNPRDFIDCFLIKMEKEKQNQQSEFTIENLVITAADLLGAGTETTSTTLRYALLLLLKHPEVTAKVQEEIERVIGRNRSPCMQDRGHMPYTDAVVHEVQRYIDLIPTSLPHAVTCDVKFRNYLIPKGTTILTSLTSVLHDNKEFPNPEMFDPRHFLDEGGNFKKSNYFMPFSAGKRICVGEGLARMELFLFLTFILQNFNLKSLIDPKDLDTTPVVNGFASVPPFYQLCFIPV", "assay": "qHTS for inhibitors of CYP2C19 against the NCATS DSHEA and TCM libraries (AID 1919974)", "method_in_brief": "as §1"}, "[10]": {"assay": "KB-3-1 P-gp reporter qHTS against the NCATS DSHEA and TCM libraries (AID 1919975)", "method_in_brief": "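Parental KB-3-1 cells, 500 cells/well, in DMEM with 10% FBS, exposed 72 h at 37 C to compounds in concentration-response. Viability read by CellTiter-Glo luminescence after 30 min at room temperature.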"}},
  "note": "Values joined by “and” are separate entries in the source; they are usually repeats but may differ in a detail not shown here. Equal entries are not always repeated. Results filed as inconclusive are left out. Where a call stands in place of a potency, no number is given. A structure can be active in one record and inactive in another. Active and inactive are the calls of the source. Calls come from the whole dose curve; as a rule, active = well fitted curve in the direction sought with a large enough effect; inconclusive = small, poorly fitted or top-dose-only effect, or another doubt; inactive = no such curve, though single readings can be large; an effect the other way counts as inactive or inconclusive.",
  "data": [
    {"smiles": "Oc1ccc([C@H]2COc3cc(O)ccc3C2)cc1", "values": [
      {"measurement": "Potency", "setting": "[1]", "value": "inactive"},
      {"measurement": "Potency", "setting": "[2]", "value": "inactive"},
      {"measurement": "Potency", "setting": "[3]", "value": "inactive"},
      {"measurement": "Potency", "setting": "[4]", "value": "inactive"}
    ]},
    {"smiles": "CCOc1nc2cccc(C(=O)OCc3oc(=O)oc3C)c2n1Cc1ccc(-c2ccccc2-c2noc(O)n2)cc1", "values": [
      {"measurement": "Potency", "setting": "[1]", "value": "inactive and 12.6 µM (active)"},
      {"measurement": "Potency", "setting": "[2]", "value": "inactive"},
      {"measurement": "Potency", "setting": "[4]", "value": "inactive"}
    ]},
    {"smiles": "O=C(O)c1cc(O[C@@H]2O[C@H](CO[C@@H]3OC[C@@H](O)[C@H](O)[C@H]3O)[C@@H](O)[C@H](O)[C@H]2O)c2ccccc2c1O", "values": [
      {"measurement": "Potency", "setting": "[5]", "value": "inactive"},
      {"measurement": "Potency", "setting": "[2]", "value": "3.67 µM (active)"},
      {"measurement": "Potency", "setting": "[3]", "value": "inactive"}
    ]},
    {"smiles": "OCC1=CC[C@@H]2C=CO[C@@H](O[C@@H]3O[C@H](CO)[C@@H](O)[C@H](O)[C@H]3O)[C@H]12", "values": [
      {"measurement": "Potency", "setting": "[1]", "value": "inactive"},
      {"measurement": "Potency", "setting": "[5]", "value": "inactive"},
      {"measurement": "Potency", "setting": "[3]", "value": "inactive"},
      {"measurement": "Potency", "setting": "[4]", "value": "inactive"}
    ]},
    {"smiles": "COc1c(OC2OC(CO)C(O)C(O)C2O)ccc(O)c1C(=O)OCc1ccccc1O[C@@H]1O[C@H](CO)[C@@H](O)[C@H](O)[C@H]1O", "note": "(some centres undefined)", "values": [
      {"measurement": "Potency", "setting": "[1]", "value": "inactive"},
      {"measurement": "Potency", "setting": "[5]", "value": "inactive"},
      {"measurement": "Potency", "setting": "[4]", "value": "inactive"}
    ]},
    {"smiles": "COC1C2=C(COC2=O)C2(C)CCCC(C)(CO)C2C1OC(=O)c1ccccc1", "note": "(centres undefined)", "values": [
      {"measurement": "Potency", "setting": "[1]", "value": "inactive"},
      {"measurement": "Potency", "setting": "[5]", "value": "inactive"},
      {"measurement": "Potency", "setting": "[4]", "value": "inactive"}
    ]},
    {"smiles": "CC1=C(/C=C/C(C)=C/C=C/C(C)=C/C=C/C=C(C)/C=C/C=C(C)/C=C/C2=C(C)CCCC2(C)C)C(C)(C)CCC1", "values": [
      {"measurement": "Potency", "setting": "[1]", "value": "inactive"},
      {"measurement": "outcome", "setting": "[6]", "value": "inactive"},
      {"measurement": "outcome", "setting": "[7]", "value": "inactive"},
      {"measurement": "Potency", "setting": "[8]", "value": "inactive"},
      {"measurement": "Potency", "setting": "[9]", "value": "inactive"},
      {"measurement": "outcome", "setting": "[10]", "value": "inactive"}
    ]},
    {"smiles": "C[C@@H]1O[C@@H](O[C@H]2[C@H](OC(=O)[C@]34CCC(C)(C)C[C@H]3C3=CCC5[C@@]6(C)C[C@H](O)[C@H](O[C@@H]7O[C@H](CO)[C@@H](O[C@@H]8O[C@H](CO)[C@@H](O)[C@H](O)[C@H]8O)[C@H](O)[C@H]7O)[C@@](C)(CO)C6[C@H](O)C[C@@]5(C)[C@]3(C)C[C@H]4O)OC[C@H](O)[C@@H]2O)[C@H](O)[C@H](O)[C@H]1O[C@@H]1OC[C@@H](O)[C@H](O[C@@H]2OC[C@](O)(CO)[C@H]2O)[C@H]1O", "note": "(some centres undefined)", "values": [
      {"measurement": "activity change, negative = inhibition", "setting": "[5]", "value": "-27.8% [at 11.6 µM] (inactive)"},
      {"measurement": "activity change, negative = thiol reactive", "setting": "[2]", "value": "-12.6% [at 11.5 µM] (inactive)"},
      {"measurement": "activity, negative = inhibition", "setting": "[3]", "value": "2.77% [at 11.6 µM] (inactive)"}
    ]}
  ]
}
